Bioassay records: PubChem, National Center for Advancing Translational Sciences (NCATS)
NS1 inh: influenza NS1 inhibition; 270,000 compounds, 0.4% hits; Potency, µM (series often up to 46.1 µM); note: actives are rising curves; nearly all actives have a fitted effect of over 50% in size
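A cell-based growth assay was used: compounds that relieve NS1-induced slow growth of budding yeast raise OD600. Assay medium was yeast nitrogen base with ammonium sulphate and -URA supplement, pH 6.0, with 2% galactose.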
SARS PLpro yeast: SARS-CoV PLP inhibition in yeast; Potency, µM (titrated, usually from 32.9 µM), actives largely listed as activators; 330,000 compounds, 0.19% hits; S. cerevisiae expressing SARS-CoV PLpro, growth rescue; note: nearly all actives have a fitted effect of over 55% in size
Shiga inhibitor: Shiga toxin inhibition; 290,000 compounds, 9.2% hits; inhibition, % at 38.7 µM; Vero cells, Shiga toxin protein synthesis inhibition reporter; in the data active = inhibition mostly above about 28%, no sharp cut-off; inactive = mostly below about 43%
Pf growth 96h: P. falciparum growth inhibition at 96 hour, primary screen for plastid delayed-death inhibitors; P. falciparum luciferase reporter growth, 96 h; Potency, µM (titrated, usually from 28.7 µM), actives largely listed as inhibitors; 320,000 compounds, 6.9% hits; AID 504834; active = well fitted inhibition curve with a large enough effect; inconclusive = small, poorly fitted or top-dose-only effect, or another doubt; inactive = no such curve, though single readings can be large or run the other way
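Erythrocytes infected with luciferase-expressing P. falciparum were dispensed at 2% hematocrit and 0.05% parasitemia (final), then incubated with compounds 96 hours at 37 C in 5% CO2. Luminescence after detection reagent addition reported growth.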
Pf growth 48h: P. falciparum growth inhibition at 48 hours (one generation) | Potency, µM (doses to about 28.7 µM), actives largely listed as inhibitors | P. falciparum luciferase growth in erythrocytes, 48 h | AID 504832 | 310,000 compounds, 5.9% hits; active = well fitted inhibition curve with a large enough effect; inconclusive = small, poorly fitted or top-dose-only effect, or another doubt; inactive = no such curve, though single readings can be large or run the other way
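Luminescence readout; reporter = integrated firefly luciferase in P. falciparum. RBC culture at 2% hematocrit, 0.1% parasitemia final, 37 C/5% CO2; decreased signal taken as growth inhibition.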
CHX counter: counter-screen hit for Shiga toxin inhibitors, cycloheximide; cell reporter, cycloheximide protein synthesis inhibition counterscreen; max response, %; 300,000 compounds, 12% hits; in the data active = max response mostly above about 13%, no sharp cut-off; inactive = mostly below about 14%; note: read at 38.3 µM for the half of the compounds with a filed dose
A number is an active result; [ ] = dose if it differs, or a comment. An excerpt weighted towards active compounds, which were near 21% of everything screened. Unless noted, calls come from the whole dose curve.

How did C=C(C)C1Cc2cc3ccc(=O)oc3cc2O1 (stereo not given) do in these assays?
NS1 inh: inactive; SARS PLpro yeast: inactive; Shiga inhibitor: inactive; Pf growth 96h: inconclusive; Pf growth 48h: inactive; CHX counter: 16.4

What do the screens show for `CCCN(C(=O)CSCC(=O)Nc1ccc(OC)cc1)c1c(N)n(Cc2ccccc2)c(=O)[nH]c1=O`?
SARS PLpro yeast: inactive; Pf growth 96h: inactive; Pf growth 48h: inactive

How did COc1ccccc1N1C(N)=NC(N)=NC12CCCCC2 do in these assays?
NS1 inh: inactive; SARS PLpro yeast: inactive; Shiga inhibitor: inactive; Pf growth 96h: 13µM; Pf growth 48h: inconclusive; CHX counter: inactive

How did Cn1c(=O)c2c(ncn2CC(=O)OCC(=O)NNC(=O)c2ccc(Cl)cc2)n(C)c1=O do in these assays?
SARS PLpro yeast: inactive; Pf growth 96h: inactive; Pf growth 48h: inactive

How did Oc1ccccc1C(=S)N1CCN(C(=S)c2ccccc2O)CC1 do in these assays?
NS1 inh: inactive; SARS PLpro yeast: inactive; Shiga inhibitor: inactive; Pf growth 96h: inactive; Pf growth 48h: inactive; CHX counter: inactive

What do the screens show for `COC(=O)c1cc(S(=O)(=O)N2CCC(c3ccccc3)C2)c[nH]1` (stereo not given)?
NS1 inh: inactive; SARS PLpro yeast: inactive; Shiga inhibitor: inactive; Pf growth 96h: inactive; Pf growth 48h: inactive; CHX counter: inactive

Results for Cc1occc1C(=O)O/N=C(\N)c1ccc(Cl)cc1 ?
NS1 inh: inactive; SARS PLpro yeast: inactive; Shiga inhibitor: 136; Pf growth 96h: inconclusive; Pf growth 48h: inconclusive; CHX counter: 66

Results for CCc1nc(SCC(=O)NNC(=O)C(C)C)c2ccccc2n1 ?
NS1 inh: inactive; SARS PLpro yeast: inactive; Shiga inhibitor: inactive; Pf growth 96h: 11.7µM; Pf growth 48h: inconclusive; CHX counter: inactive

How did COc1cc(/C=C2/SC(=S)N(CC3CCCO3)C2=O)ccc1O (stereo not given) do in these assays?
NS1 inh: inactive; SARS PLpro yeast: inactive; Shiga inhibitor: 41; Pf growth 96h: inconclusive; Pf growth 48h: inactive; CHX counter: 21

What do the screens show for `CCN1C(=S)N[C@@H](CCc2ccccc2)C(C(=O)OC)=C1C`?
NS1 inh: inactive; SARS PLpro yeast: inactive; Shiga inhibitor: inactive; Pf growth 96h: 9.3µM; Pf growth 48h: inconclusive; CHX counter: inactive

How did O=C(NCCN1CCOCC1)c1cc(-c2ccc(F)cc2)on1 do in these assays?
NS1 inh: inactive; SARS PLpro yeast: inactive; Shiga inhibitor: inactive; Pf growth 96h: 0.29µM; Pf growth 48h: inactive; CHX counter: inactive

Results for CC(CN1CCCCC1)C(=O)NNC(=O)C12CC3CC(CC(C3)C1)C2 (stereo not given) ?
SARS PLpro yeast: inactive; Shiga inhibitor: inactive; Pf growth 96h: 12µM; Pf growth 48h: inactive; CHX counter: inactive

How did Cc1ccc(Cn2cc(S(=O)(=O)c3ccc(C(C)C)cc3)c(=O)c3cc4c(cc32)OCO4)cc1 do in these assays?
NS1 inh: inconclusive; SARS PLpro yeast: inactive; Shiga inhibitor: inactive; Pf growth 96h: 3.3µM; Pf growth 48h: 9.3µM; CHX counter: inactive

What do the screens show for `Oc1ccc(Cl)cc1CNCC1CCCCC1`?
SARS PLpro yeast: inactive; Pf growth 96h: 12µM; Pf growth 48h: 1.9µM

What do the screens show for `COc1cccc(-n2nnc3c(=O)n(Cc4c(F)cccc4Cl)cnc32)c1`?
NS1 inh: inactive; SARS PLpro yeast: inactive; Shiga inhibitor: inactive; Pf growth 96h: 9.28µM; Pf growth 48h: inactive; CHX counter: inactive

What do the screens show for `COc1c(C)cc(C(=O)C2CCCN(C(=O)/C=C/c3ccccn3)C2)cc1C` (stereo not given)?
NS1 inh: inactive; SARS PLpro yeast: inactive; Shiga inhibitor: inactive; Pf growth 96h: inactive; Pf growth 48h: inactive; CHX counter: inactive

What do the screens show for `COc1ccc(OC)c(NC(=O)Cc2ccc(NC3=NC4CS(=O)(=O)CC4S3)cc2)c1` (stereo not given)?
NS1 inh: inactive; SARS PLpro yeast: inactive; Shiga inhibitor: inactive; Pf growth 96h: 12µM; Pf growth 48h: inactive; CHX counter: inactive

Results for CCC(=O)c1ccc(OCC(=O)Nc2nc(-c3cccnc3)cs2)cc1 ?
SARS PLpro yeast: inactive; Pf growth 96h: inconclusive; Pf growth 48h: inconclusive

How did O=C(Nc1cc(S(=O)(=O)N2CCCCC2)ccc1N1CCOCC1)c1ccc(F)cc1 do in these assays?
SARS PLpro yeast: inactive; Pf growth 96h: inconclusive; Pf growth 48h: inconclusive

What do the screens show for `O=S1(=O)N=C(N/N=C/c2cccs2)c2ccccc21`?
NS1 inh: inactive; SARS PLpro yeast: inactive; Shiga inhibitor: inactive; Pf growth 96h: 13µM; Pf growth 48h: inconclusive; CHX counter: inactive

How did COc1ccc(NC(=O)N2CCN(c3ccc([N+](=O)[O-])cc3)CC2)cc1 do in these assays?
NS1 inh: inactive; SARS PLpro yeast: inactive; Shiga inhibitor: inactive; Pf growth 96h: inconclusive; Pf growth 48h: inactive; CHX counter: inactive

How did COC(=O)c1cc(S(=O)(=O)NCCc2ccccc2)c[nH]1 do in these assays?
NS1 inh: inactive; SARS PLpro yeast: inactive; Shiga inhibitor: inactive; Pf growth 96h: inactive; Pf growth 48h: inactive; CHX counter: inactive

How did N#CC1=C(N)Oc2cc(N)ccc2C1c1cccc(Br)c1 (stereo not given) do in these assays?
NS1 inh: inactive; SARS PLpro yeast: inactive; Shiga inhibitor: inactive; Pf growth 96h: inactive; Pf growth 48h: inactive; CHX counter: inactive

Results for N#Cc1cccc(Cn2nnc(-c3ccccc3)n2)c1 ?
NS1 inh: inactive; SARS PLpro yeast: inactive; Shiga inhibitor: inactive; Pf growth 48h: inactive; CHX counter: 12.9

How did O=C(O)CCN1C(=O)c2ccc(NC(=O)CCc3ccccc3)cc2C1=O do in these assays?
NS1 inh: inactive; SARS PLpro yeast: inactive; Shiga inhibitor: inactive; Pf growth 96h: 12µM; Pf growth 48h: inactive; CHX counter: inactive

How did CC(C)(C)c1ccccc1OCCOCCNCc1ccccc1 do in these assays?
NS1 inh: inactive; SARS PLpro yeast: inactive; Shiga inhibitor: inactive; Pf growth 96h: inactive; Pf growth 48h: 8.3µM; CHX counter: inactive

How did Nc1nc(NCC2CCCO2)nc(Nc2ccc(F)cc2)c1[N+](=O)[O-] (stereo not given) do in these assays?
NS1 inh: inactive; SARS PLpro yeast: inactive; Shiga inhibitor: inactive; Pf growth 96h: 5.9µM; Pf growth 48h: inconclusive; CHX counter: inactive

What do the screens show for `CC1=CC(C)(C)N2C(=O)C3(C(C#N)=C(N)OC4=C3C(=O)CC(C)(C)C4)c3cccc1c32` (stereo not given)?
NS1 inh: inactive; SARS PLpro yeast: inactive; Shiga inhibitor: inactive; Pf growth 96h: inactive; CHX counter: inactive

What do the screens show for `COc1ccc(C(=O)NCC2CCCO2)cc1OC` (stereo not given)?
NS1 inh: inactive; SARS PLpro yeast: inactive; Shiga inhibitor: inactive; Pf growth 96h: inactive; Pf growth 48h: inactive; CHX counter: inactive

What do the screens show for `O=C(C1CCCN(S(=O)(=O)c2ccc(Br)cc2)C1)N1CCOCC1` (stereo not given)?
NS1 inh: inactive; SARS PLpro yeast: inactive; Shiga inhibitor: inactive; Pf growth 96h: inactive; Pf growth 48h: inactive; CHX counter: inactive

Results for CC(=O)Nc1ccccc1OCc1nnc(-c2cccs2)o1 ?
NS1 inh: inactive; SARS PLpro yeast: inactive; Shiga inhibitor: inactive; Pf growth 96h: inactive; Pf growth 48h: inactive; CHX counter: inactive

Results for O=C(Cc1ccccc1)Nc1nc(-c2cccs2)cs1 ?
NS1 inh: inactive; SARS PLpro yeast: inactive; Shiga inhibitor: 105; Pf growth 48h: inactive; CHX counter: 43
